Laboratory results published in PubChem BioAssay (NCATS).
Results filed as inconclusive are left out. Active and inactive are the calls of the source. Calls follow the shape of the dose curve; as a rule, active = well fitted curve in the direction sought with a large enough effect; inconclusive = small, poorly fitted or top-dose-only effect, or another doubt; inactive = no such curve, though single readings can be large; an effect the other way counts as inactive or inconclusive.

What was measured:
[1] = target: Glutathione peroxidase 1 (Homo sapiens) (UniProt P07203); test: Primary qHTS Assay for Inhibitors of Recombinant Selenoprotein Glutathione Peroxidase 1 (GPX1) (AID 1845191); also: nearly all actives have a fitted effect of over 65% in size; as to activity, negative = inhibition: % is scaled to controls: 0 for no effect and ±100 for the full control effect
Method in brief: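 GPX1 10 nM, GR 100 nM, GSH 1 mM, NADPH 0.5 mM, CHP 0.5 mM (final). 30-min cpd preincubation, RT. Ex340/Em450 read t=0, t=15 min.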

[2] = target: Phospholipid hydroperoxide glutathione peroxidase GPX4 (Homo sapiens) (UniProt P36969); test: Primary qHTS Assay for Inhibitors of Recombinant Selenoprotein Glutathione Peroxidase 4 (GPX4) (AID 1845192); also: nearly all actives have a fitted effect of over 65% in size; as to activity change, negative = inhibition: series mostly up to about 50 µM; % is scaled to controls: 0 for no effect and ±100 for the full control effect
Method in brief: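 qHTS, GR-coupled: GPX4 200 nM + cpd 30 min RT → GSH 1 mM, NADPH 0.5 mM, GR 100 nM → CHP 0.5 mM start; fluor 340/450 at t0 and t15 min; no-enzyme wells as control.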

[3] = target: Luciferin 4-monooxygenase (Photinus pyralis) (UniProt P08659); test: Primary firefly luciferase (FLuc) qHTS assay for identification of artifact compounds. (AID 1845220); also: nearly all actives have a fitted effect of over 60% in size;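 as to activity change, negative = inhibition: series mostly up to about 54 µM; plate controls were DMSO vehicle for no effect and no enzyme for full effect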
Method in brief: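 qHTS, 15 min compound preincubation with substrate (10 uM luciferin, 10 uM ATP) at RT, then 10 nM FLuc; 5 min; luminescence; % inhibition vs no-enzyme/DMSO controls, 4-parameter Hill fit.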

[4] = Primary fluorescence-based thiol-reactive (MSTI) qHTS assay for identification of artifact compounds. (AID 1845221); also: nearly all actives have a fitted effect of over 65% in size; also: potency is read from the fitted curve at half-maximal effect
Method in brief: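 Thiol-reactive compounds detected by quenching of 4 uM MSTI fluorescence (525/598 nm) after 1 h room-temperature dark incubation in PBS pH 7.4, 2% DMSO. qHTS titration; percent inhibition Hill-fitted against Acetyl-MSTI/MSTI controls.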

[5] = test system: Nanoluciferase (engineered Oplophorus gracilirostris luciferase); test: Primary Nanoluciferase (NLuc) qHTS assay for identification of artifact compounds. (AID 1845222); also: series mostly up to about 54 µM
Method in brief: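 Luminescence read-out of secreted NLuc in S16 cell conditioned medium (1:55); compounds tested with 15 min RT preincubation, then Nano-Glo substrate 1:100, 5 min. % inhibition vs no-enzyme and DMSO controls, 4-parameter Hill fit.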

[6] = Primary redox qHTS assay for identification of artifact compounds. (AID 1845223);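 also: 0% = DMSO and 100% = reference compound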
Method in brief: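 Redox-cycling detection via DTT (250 uM final) oxidation coupled to Amplex Red (25 uM)/HRP (250 mU/mL) in HBSS. 15 min preincubation plus 30 min after DTT, room temperature. Ex/Em 525/598 nm; 4-parameter Hill fit against DMSO and 10 uM DA3003.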

Glutathione peroxidase 1 (Homo sapiens), sequence (P07203 whole entry, looked up): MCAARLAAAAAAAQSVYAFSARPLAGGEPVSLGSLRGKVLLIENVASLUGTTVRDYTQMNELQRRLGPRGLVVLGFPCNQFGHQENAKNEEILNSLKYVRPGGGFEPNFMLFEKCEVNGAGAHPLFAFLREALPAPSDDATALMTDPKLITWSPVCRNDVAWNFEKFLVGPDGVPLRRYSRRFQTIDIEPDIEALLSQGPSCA
Phospholipid hydroperoxide glutathione peroxidase GPX4 (Homo sapiens), sequence (P36969 whole entry, looked up): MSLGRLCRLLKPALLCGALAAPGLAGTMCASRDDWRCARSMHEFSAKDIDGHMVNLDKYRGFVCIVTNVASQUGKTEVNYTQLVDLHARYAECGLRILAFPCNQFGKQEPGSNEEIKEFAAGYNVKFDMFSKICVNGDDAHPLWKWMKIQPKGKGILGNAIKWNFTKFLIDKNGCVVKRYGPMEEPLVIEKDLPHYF

COc1c2cc(c(O)c1OC)-c1cc(ccc1O)CCC(O)CCCC2 (stereo not given)
inactive: Potency [1] | Potency [2] | Potency [3] | Potency [4] | Potency [5] | Potency [6]

FC(F)(F)c1cc(-c2ncn(/C=C\c3nnco3)n2)cc(C(F)(F)F)c1
inactive: Potency [1] | Potency [2] | Potency [3] | Potency [4] | Potency [5] | Potency [6]

Nc1ncnc2c([C@@H]3N[C@H](CO)[C@@H](O)[C@H]3O)c[nH]c12
inactive: Potency [1] | Potency [2] | Potency [3] | Potency [4] | Potency [5] | Potency [6]

CC/C=C\CC1C(=O)C=CC1(CCCCCCCC(=O)O)OC(C)=O (stereo not given)
inactive: Potency [1] | Potency [2] | Potency [3] | Potency [5]

CC(=O)NC[C@H]1CN(c2ccc(N3CCN(C(=O)CO)CC3)c(F)c2)C(=O)O1
inactive: Potency [1] | Potency [2] | Potency [3] | Potency [4] | Potency [5] | Potency [6]

CC(C)=CCCC1(C)C=Cc2c(c(C)cc3c2[nH]c2ccccc23)O1 (stereo not given)
active: Potency [4] 2.93 µM
inactive: Potency [1] | Potency [2] | Potency [3] | Potency [5] | Potency [6]

C/C1=C\C[C@]2(C)C(=O)C(O)=C([C@H](C)CO)[C@H]2C/C=C(\C)[C@@H](O)CC/C(C)=C/CC1
inactive: Potency [1] | Potency [2] | Potency [3] | Potency [4] | Potency [5] | Potency [6]

C=C1C(=O)OC2CC(C)=C(C(C)CCCO)C(O)C12 (stereo not given)
inactive: Potency [1] | Potency [2] | Potency [3] | Potency [5] | Potency [6]
active: Potency [4] 5.97 µM

C[C@H]1Oc2cc(cnc2N)-c2c(nn(C)c2C#N)CN(C)C(=O)c2ccc(F)cc21
inactive: Potency [1] | Potency [2] | Potency [3] | Potency [4] | Potency [5] | Potency [6]

C=C1CC[C@H]2[C@@](C)(CCC(O)[C@@]2(C)CO)[C@@H]1CCC1=CCOC1=O (stereo not given in full)
inactive: Potency [1] | Potency [2] | Potency [3] | Potency [4] | Potency [5] | Potency [6]

CC(=O)O[C@H]1C[C@@]2(C)[C@@H](CC[C@H]3[C@@]4(C)C=CC(=O)[C@@H](C)[C@@H]4[C@H](O)C(=O)[C@@]32C)/C1=C(/CCC=C(C)C)C(=O)O
inactive: Potency [1] | Potency [2] | Potency [3] | Potency [4] | Potency [5] | Potency [6]

COC(=O)C1=CO[C@@H](O)C2C(CO)=CCC12 (stereo not given in full)
inactive: Potency [1] | Potency [2] | Potency [3] | Potency [4] | Potency [5] | Potency [6]

O=C(COc1cccc2c(=O)[nH]ccc12)c1ccccc1
inactive: Potency [1] | Potency [2] | Potency [3] | Potency [4] | Potency [5] | Potency [6]

C=CC(C)(C)C12C=C(OC)C(=O)N3C(C(C)C)C(=O)NC31N(OC)c1ccccc12 (stereo not given)
inactive: Potency [1] | Potency [2] | Potency [3] | Potency [4] | Potency [5] | Potency [6]

CC1CCCCN1S(=O)(=O)c1ccc(N2CCCC2=O)cc1 (stereo not given)
inactive: Potency [1] | Potency [2] | Potency [3] | Potency [4] | Potency [5] | Potency [6]

NC(=O)c1cccc(-c2cc(OC(=O)NC3CCCCC3)ccc2O)c1
inactive: Potency [1] | Potency [2] | Potency [3] | Potency [4] | Potency [5] | Potency [6]

Fc1ccc2nc(CCC#Cc3ccccn3)cn2c1
inactive: Potency [1] | Potency [2] | Potency [3] | Potency [4] | Potency [5] | Potency [6]

CN1C2CCC1CC(OC(=O)[C@H](CO)c1ccccc1)C2 (stereo not given in full)
inactive: Potency [1] | Potency [2] | Potency [3] | Potency [4] | Potency [5] | Potency [6]

O=S(=O)(Nc1ccccn1)c1ccc(N=Cc2c(O)[nH]c3ccc4ncsc4c23)cc1
inactive: outcome [1] inactive [at 9.52 µM] | outcome [2] inactive [at 9.73 µM] | outcome [3] inactive [at 11.6 µM] | activity, negative = inhibition [5] -7.47% [at 11.6 µM] | redox activity (% of DA3003) [6] -4.81% [at 11.5 µM]

CCCCNc1ccc(-c2ccc(CN3CCOCC3)cn2)c(NC2CCC(O)CC2)c1 (stereo not given)
inactive: Potency [1] | Potency [2] | Potency [4] | Potency [5]

Cc1cccc(-c2[nH]c(Cc3cccc(C(N)=O)c3)nc2-c2ccc3nccnc3c2)n1
inactive: Potency [1] | Potency [2] | Potency [3] | Potency [5] | Potency [6]

COc1cc(Br)c(Nc2nc(-c3c(C)nc4ncccn34)cs2)c(Br)c1
inactive: Potency [1] | Potency [2] | Potency [3] | Potency [5] | Potency [6]

COC(=O)c1ccccc1O[C@@H]1O[C@H](CO)[C@@H](O)[C@H](O)[C@H]1O[C@@H]1O[C@@H](C)[C@H](O)[C@@H](O)[C@H]1O
inactive: Potency [1] | Potency [2] | Potency [3] | Potency [5] | Potency [6]

CC(C)/C=C1\NC(=O)C(C(C)C)n2c1nc1c(c2=O)C=CC=CO1 (stereo not given)
inactive: Potency [1] | Potency [2] | Potency [3] | Potency [5] | Potency [6]

C=C(C(=O)O)C1CCC2(C)CCC(O)C(C)(O)C2C1 (stereo not given)
inactive: Potency [1] | Potency [2] | Potency [3] | Potency [5] | Potency [6]

CC(=O)O[C@@H]1[C@H](O[C@@H]2O[C@@H](CO)[C@H](O)[C@H]2O)[C@@H](O[C@@H]2O[C@@H](C)[C@H](O[C@@H]3OC[C@@H](O)[C@H](O)[C@H]3O)[C@@H](O)[C@H]2O)[C@H](OC(=O)[C@]23CCC(C)(C)C[C@H]2C2=CCC4[C@@]5(C)CC[C@H](O[C@@H]6O[C@H](C(=O)O)[C@@H](O)[C@H](O)[C@H]6O[C@@H]6O[C@H](CO)[C@H](O)[C@H](O)[C@H]6O)[C@@](C)(C=O)C5CC[C@@]4(C)[C@]2(C)CC3)O[C@@H]1C (stereo not given in full)
inactive: activity, negative = inhibition [1] -3.42% [at 9.52 µM] | activity change, negative = inhibition [2] 2.32% [at 9.73 µM] | activity change, negative = inhibition [3] 4.46% [at 11.6 µM] | activity, negative = inhibition [5] 0% [at 11.6 µM] | redox activity (% of DA3003) [6] 1.35% [at 11.5 µM]
